Potency data for 27 compounds are collected here from PubChem BioAssay (NCATS).

Several values for one entry are separate records, joined by “and”; a condition that tells them apart may be missing. Identical values can stand only once. Inconclusive results are not listed. Activity calls are given as the source filed them. Calls come from the whole dose curve; as a rule, active = well fitted cell-killing curve with a large enough effect; inconclusive = small, poorly fitted or top-dose-only effect; inactive = no such curve, though single readings can be large or run the other way. Non-standard residues stand in square brackets, D forms with d. Residues, ends and D or L forms follow the SMILES beside them. *: point of attachment. Sta = CC(C)C[C@H](N)[C@@H](O)CC(=O)O; Isovaleryl = CC(C)CC(=O)*
Potency is the fitted concentration of half-maximal effect.

This assay is described as follows: qHTS of pediatric cancer cell lines to identify multiple opportunities for drug repurposing: Confirmatory screen for TC32 cells (AID 1347118).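 Note: cells exposed to compound for 48 h before the read; nearly all actives have a fitted effect of over 65% in size.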 The settings on record: TC32 Ewing sarcoma cells viability qHTS; series mostly up to 45.9 µM. An excerpt: Drug repurposing or repositioning has been offered as a strategy for drug development in oncology programs. This approach has special potential for childhood cancers and other rare or orphan diseases, where the expected return on new drug development has been a disincentive to pharmaceuticals.
In this project we exploit the poly-pharmacology of drugs to discover new indications via phenotypic screening of a panel of 19 well-characterized cell lines derived from solid tumors seen in children and adolescents. The goal is to identify approved drugs with previously unrecognized anticancer properties that has the potential to reveal new mechanisms and biological processes involved in carcinogenesis or drug resistance. We employed a titration-based paradigm (quantitative high-throughput screening or qHTS), where all compounds were tested at multiple concentrations for their effect on cell viability. Concentration-response curves (CRCs) were derived directly from the primary screen, and both potency and efficacy values were used to identify compounds with robust bioactivity profiles. We screened the NIH Chemical Genomics Center (NCGC) Pharmaceutical Collection (NPC) and Mechanism Interrogation Plate (MIPE) small molecule collections of approved and investigational compounds against these cell lines; and measured metabolically active cells after 48 hours of compound treatment as a proxy for cell viability.
Assay Submitter: Nathalia J. Martinez, National Center for Advancing Translational Sciences, National Institutes of Health, Rockville, MD, USA; email: natalia.martinez@nih.gov
[1] Shen, M et al. Quantitative high-throughput phenotypic screening of pediatric cancer cell lines identifies multiple opportunities for drug repurposing. Oncotarget 2017 Dec 19;9(4):4758-4772. PMID 29435139.
The cells were obtained from University of North Carolina (UNC), Pediatric Preclinical Testing Program (PPT), and Coriell Institute (CI).
qHTS cell viability assay:
Cells were assayed in growth media at a density of 500-1,000 cells/well. Five microliters of cells were dispensed into 1,536-well, white, solid-bottom, TC-treated plates (Greiner Bio One) using a multidrop dispenser and incubated at 37 degrees C, 5% CO2, under a humidified atmosphere for 5 hours. Twenty-three nanoliters of compounds and controls (neutral control DMSO or positive control bortezomib at final concentration of 2.3 uM) were subsequently transferred by Kalypsys pintool. For primary screens, the MIPE collection was tested at 11-point dilutions (final concentrations range from 0.78 nM to 46 µM) and the NPC collection at 8-point dilutions (final concentrations range from 0.59 nM to 46 µM). Compounds tested in follow-up screens were assayed at 11-point dilutions. Cells were incubated for 48 hours, followed by addition of 3 uL of CellTiter-Glo (Promega). After a 15min incubation at room temperature, samples were analyzed for luminescence intensity using a ViewLux High-throughput CCD imager equipped with clear filters.
In general terms: qHTS replaces the single test concentration by a dilution series.
As for `Clc1ccc(C(Cn2ccnc2)OCc2ccc(Sc3ccccc3)cc2)c(Cl)c1` (configuration not stated), the Potency was 10.4 µM (active).
Regarding `CC(C)CC(=O)N[C@H](C(=O)N[C@H](C(=O)N[C@@H](CC(C)C)[C@@H](O)CC(=O)N[C@@H](C)C(=O)N[C@@H](CC(C)C)[C@@H](O)CC(=O)O)C(C)C)C(C)C` (Isovaleryl-VV[Sta]A[Sta]-OH), the Potency is 5.85 µM (active).
Then `Nc1nc(Cl)nc2c1ncn2[C@H]1C[C@H](O)[C@@H](CO)O1`, with 0.737 µM (active); and `Cc1c(C(=O)NN2CCCCC2)nn(-c2ccc(Cl)cc2Cl)c1-c1ccc(Cl)cc1`, with 23.3 µM (active); and `CN(C)c1ccc(O)c2c1C[C@H]1C[C@H]3[C@H](N(C)C)C(=O)C(C(N)=O)=C(O)[C@@]3(O)C(=O)C1=C2O`, with 5.85 µM (active).
Regarding `CCN(CC)CCOc1ccc(Nc2ncc3cc(-c4c(Cl)cccc4Cl)c(=O)n(C)c3n2)cc1`, the Potency is 2.61 µM (active).
Consider `CCN(CC)C(=S)SSC(=S)N(CC)CC`, for which the Potency is 0.293 µM (active).
Under `O=C(NCC1CCCCN1)c1cc(OCC(F)(F)F)ccc1OCC(F)(F)F` (configuration not stated) stands 5.22 µM (active).
`Cc1cc(C2CCCCC2)n(O)c(=O)c1`: the Potency is 4.65 µM (active).
For `O=C(CCc1ccc(O)cc1)c1c(O)cc(O)cc1O`, the Potency result is “inactive”.
Regarding `CN(C)c1ccc2nc3ccc(=[N+](C)C)cc-3sc2c1`, the Potency is 2.61 µM (active).
Then `CC1(C)C(=O)N(CCN2CCC(C(=O)c3ccc(F)cc3)CC2)c2ccccc21`, with 7.37 µM (active).
Under `CC(C)C[C@H](NC(=O)[C@H](Cc1ccccc1)NC(=O)c1cnccn1)B(O)O` stands 0.0414 µM (active); under `CC(S)C(=O)NCC(=O)O` (configuration not stated), “inactive”; under `CCN(CCO)CCCC(C)Nc1ccnc2cc(Cl)ccc12` (configuration not stated), “inactive”.
Then `CCCCc1ccc2nc(NC(=O)OC)[nH]c2c1`, with 0.293 µM (active); and `Cc1nc(Nc2ncc(C(=O)Nc3c(C)cccc3Cl)s2)cc(N2CCN(CCO)CC2)n1`, with “inactive”; and `Clc1ccc(C(Cn2ccnc2)OCc2ccsc2Cl)c(Cl)c1` (configuration not stated), with 11.7 µM (active).
With `COc1cc(C(C)=O)ccc1OCCCN1CCC(c2noc3cc(F)ccc23)CC1`, the Potency was 20.8 µM (active).
On to `Nc1nc(OCc2ccccc2)c2[nH]cnc2n1`, for which the Potency entry was “inactive”.
Then `O=C1c2c(O)cc(O)cc2OC(c2ccc(O)c(O)c2)C1O` (configuration not stated), with “inactive”; and `CCOc1cc(CC(=O)N[C@@H](CC(C)C)c2ccccc2N2CCCCC2)ccc1C(=O)O`, with “inactive”.
Regarding `Oc1ccc(-c2nc(-c3ccc(F)cc3)c(-c3ccncc3)[nH]2)cc1`, the Potency was 0.737 µM (active).
Turning to `CC[C@]1(O)C[C@H]2CN(CCc3c([nH]c4ccccc34)[C@@](C(=O)OC)(c3cc4c(cc3OC)N(C=O)[C@H]3[C@@](O)(C(=O)OC)[C@H](OC(C)=O)[C@]5(CC)C=CCN6CC[C@]43[C@@H]65)C2)C1`, the Potency was 26.1 nM (active) and 117 nM (active).
Then `CCCOc1ccc2nc(NC(=O)OC)[nH]c2c1`, with 0.928 µM (active); and `CC(=O)O[C@H]1C(=O)[C@@]2(C)C([C@H](OC(=O)c3ccccc3)[C@]3(O)C[C@H](OC(=O)[C@H](O)[C@@H](NC(=O)c4ccccc4)c4ccccc4)C(C)=C1C3(C)C)[C@]1(OC(C)=O)CO[C@@H]1C[C@@H]2O` (some centres not stated), with 0.0104 µM (active); and `CCc1nc(N)nc(N)c1-c1ccc(Cl)cc1`, with 2.93 µM (active).
